Measured values from the supplement of paper PMC10849652.
Targets with a hit are over-represented here; the source holds about 7,900 in all. About 0.6% of all pairs of compound and target were hits. Values without a mark were called inactive.

How the values were obtained:
Experiment in all cases: log2 fold change, soluble protein after heating vs DMSO (PISA); higher = thermal stabilisation; K562 cells, 10 uM, 30 min; active = over 0.2 and 3.5 SD of the protein, either way, in both replicates (recomputed)
[1] = compound: COC1=CC=C(C=C1)CN2C=CC3=C2C=C(C=C3)C(=O)NO
Summary of the method: (§1)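 Values are thermal stability changes relative to control samples and are taken from duplicates. They are stated as log2 fold changes. Before quantification by TMTpro 16plex LC-MS/MS with equalised channel sums, K562 cells at 2×10^6 cells/mL were treated with 10 μM compound for 30 min, heated in aliquots for 3 min across 48°C-58°C, pooled, extracted in PBS with 0.5% NP-40 at 4°C, and centrifuged at 21,000xg for 90 min to give the soluble supernatant.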

[2] = compound: CON(C)C(=O)N1N=C(c2cc(F)ccc2F)S[C@@]1(CCCN)c1ccccc1 [filanesib]
Summary of the method: as §1

[3] = compound: CO[C@H]1C[C@@H]2CC[C@@H](C)[C@@](O)(O2)C(=O)C(=O)N2CCCC[C@H]2C(=O)O[C@H]([C@H](C)C[C@@H]2CC[C@H](n3cnnn3)[C@H](OC)C2)CC(=O)[C@H](C)/C=C(\C)[C@@H](O)[C@@H](OC)C(=O)[C@H](C)C[C@H](C)/C=C/C=C/C=C/1C [zotarolimus]
Summary of the method: as §1

[4] = compound: COc1cc(C(=O)O)ccc1NC(=O)[C@@H]1N[C@@H](CC(C)(C)C)[C@](C#N)(c2ccc(Cl)cc2F)[C@H]1c1cccc(Cl)c1F [idasanutlin]
Summary of the method: as §1

[5] = compound: COc1cc(Nc2ncc3c(n2)-c2ccc(Cl)cc2C(c2c(F)cccc2OC)=NC3)ccc1C(=O)O [alisertib]
Summary of the method: as §1

[6] = compound: COc1cc2nc(-c3cc(F)ccc3O)nc(N[C@@H]3CNC[C@H]3C(C)(C)O)c2cc1OC
Summary of the method: as §1

[7] = compound: COc1cc2ncnc(Nc3ccc(F)c(Cl)c3)c2cc1OCCCN1CCOCC1 [gefitinib]
Summary of the method: as §1

[8] = compound: COc1cccc2cc(-c3nc([C@H]4CC[C@H](C(=O)O)CC4)n4ncnc(N)c34)[nH]c12
Summary of the method: as §1

[9] = compound: CS(=O)(=O)CCNCc1ccc(-c2ccc3ncnc(Nc4ccc(OCc5cccc(F)c5)c(Cl)c4)c3c2)o1 [lapatinib]
Summary of the method: as §1

[10] = compound: CS(=O)(=O)N1CCN(Cc2cc3nc(-c4cccc5[nH]ncc45)nc(N4CCOCC4)c3s2)CC1 [pictilisib]
Summary of the method: as §1

UniProt Q9BXP2, sequence (Q9BXP2 whole entry, looked up): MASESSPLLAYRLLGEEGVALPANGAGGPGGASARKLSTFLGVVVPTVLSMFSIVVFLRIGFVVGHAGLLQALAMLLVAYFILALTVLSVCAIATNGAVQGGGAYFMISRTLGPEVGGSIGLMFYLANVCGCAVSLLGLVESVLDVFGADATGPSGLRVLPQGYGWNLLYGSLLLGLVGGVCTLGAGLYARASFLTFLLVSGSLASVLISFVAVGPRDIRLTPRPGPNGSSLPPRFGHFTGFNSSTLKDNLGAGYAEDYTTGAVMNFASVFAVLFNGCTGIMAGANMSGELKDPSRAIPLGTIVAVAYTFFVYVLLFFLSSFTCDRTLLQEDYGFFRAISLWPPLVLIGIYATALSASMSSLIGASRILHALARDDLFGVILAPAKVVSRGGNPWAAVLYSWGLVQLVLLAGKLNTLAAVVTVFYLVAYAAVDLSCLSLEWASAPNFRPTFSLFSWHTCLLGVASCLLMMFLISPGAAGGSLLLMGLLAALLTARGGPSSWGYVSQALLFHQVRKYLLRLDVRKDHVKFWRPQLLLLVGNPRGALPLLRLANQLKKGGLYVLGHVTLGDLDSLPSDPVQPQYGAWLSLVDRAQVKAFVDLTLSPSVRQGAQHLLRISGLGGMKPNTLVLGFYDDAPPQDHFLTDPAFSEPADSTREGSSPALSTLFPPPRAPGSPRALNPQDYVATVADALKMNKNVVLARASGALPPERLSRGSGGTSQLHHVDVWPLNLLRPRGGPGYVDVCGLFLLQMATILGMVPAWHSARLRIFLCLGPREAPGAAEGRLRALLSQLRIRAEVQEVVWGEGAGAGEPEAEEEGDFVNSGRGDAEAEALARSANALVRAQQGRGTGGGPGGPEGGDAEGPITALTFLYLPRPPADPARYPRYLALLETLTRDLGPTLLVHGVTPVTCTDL
UniProt Q99719, sequence (Q99719 whole entry, looked up): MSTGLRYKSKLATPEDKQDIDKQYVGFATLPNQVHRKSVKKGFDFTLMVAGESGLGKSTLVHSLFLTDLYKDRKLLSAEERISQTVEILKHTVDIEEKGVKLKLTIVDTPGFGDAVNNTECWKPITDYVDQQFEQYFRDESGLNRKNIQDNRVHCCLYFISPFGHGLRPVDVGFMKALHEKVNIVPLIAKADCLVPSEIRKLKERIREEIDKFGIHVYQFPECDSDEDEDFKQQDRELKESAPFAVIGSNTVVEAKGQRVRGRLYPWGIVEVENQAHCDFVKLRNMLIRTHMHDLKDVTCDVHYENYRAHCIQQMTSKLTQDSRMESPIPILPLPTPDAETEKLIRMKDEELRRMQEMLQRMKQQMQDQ
UniProt Q96EV2, sequence (Q96EV2 whole entry, looked up): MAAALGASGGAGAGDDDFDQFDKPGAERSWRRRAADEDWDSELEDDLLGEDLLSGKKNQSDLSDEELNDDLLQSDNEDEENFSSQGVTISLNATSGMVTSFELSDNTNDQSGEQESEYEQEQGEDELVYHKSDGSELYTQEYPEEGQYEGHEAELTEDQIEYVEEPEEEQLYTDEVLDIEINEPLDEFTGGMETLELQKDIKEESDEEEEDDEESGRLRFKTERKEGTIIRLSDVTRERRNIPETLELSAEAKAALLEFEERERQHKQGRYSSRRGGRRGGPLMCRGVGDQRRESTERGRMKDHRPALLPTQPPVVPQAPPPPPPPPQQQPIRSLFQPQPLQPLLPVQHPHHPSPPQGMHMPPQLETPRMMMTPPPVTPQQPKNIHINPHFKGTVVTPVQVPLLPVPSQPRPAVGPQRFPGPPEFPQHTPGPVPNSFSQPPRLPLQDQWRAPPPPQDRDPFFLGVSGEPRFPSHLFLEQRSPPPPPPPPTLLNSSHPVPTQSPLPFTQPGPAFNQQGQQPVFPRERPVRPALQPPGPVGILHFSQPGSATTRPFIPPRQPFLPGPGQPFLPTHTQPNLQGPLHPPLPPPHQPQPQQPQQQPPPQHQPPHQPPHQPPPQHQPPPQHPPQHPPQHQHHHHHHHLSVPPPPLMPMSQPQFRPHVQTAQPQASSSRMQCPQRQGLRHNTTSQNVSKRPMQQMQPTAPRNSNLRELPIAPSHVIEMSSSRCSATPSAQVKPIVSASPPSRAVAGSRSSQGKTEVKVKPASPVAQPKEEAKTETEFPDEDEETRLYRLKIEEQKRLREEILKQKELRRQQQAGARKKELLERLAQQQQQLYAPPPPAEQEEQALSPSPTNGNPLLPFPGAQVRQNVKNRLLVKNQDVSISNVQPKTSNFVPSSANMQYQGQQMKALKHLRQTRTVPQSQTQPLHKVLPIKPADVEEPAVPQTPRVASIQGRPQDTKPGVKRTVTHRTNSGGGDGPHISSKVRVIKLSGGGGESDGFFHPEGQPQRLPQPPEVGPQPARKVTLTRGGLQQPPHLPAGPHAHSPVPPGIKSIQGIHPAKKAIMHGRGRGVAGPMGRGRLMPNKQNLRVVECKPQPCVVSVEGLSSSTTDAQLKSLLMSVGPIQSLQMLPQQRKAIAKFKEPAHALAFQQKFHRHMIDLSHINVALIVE
UniProt Q5TA31, sequence (Q5TA31 whole entry, looked up): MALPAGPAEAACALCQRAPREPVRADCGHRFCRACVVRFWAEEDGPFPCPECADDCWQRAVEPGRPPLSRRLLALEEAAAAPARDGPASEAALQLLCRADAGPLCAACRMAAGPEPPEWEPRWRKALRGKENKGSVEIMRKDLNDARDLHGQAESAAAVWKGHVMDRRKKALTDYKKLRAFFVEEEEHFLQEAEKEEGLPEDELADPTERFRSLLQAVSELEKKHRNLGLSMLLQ
UniProt P62070, sequence (P62070 whole entry, looked up): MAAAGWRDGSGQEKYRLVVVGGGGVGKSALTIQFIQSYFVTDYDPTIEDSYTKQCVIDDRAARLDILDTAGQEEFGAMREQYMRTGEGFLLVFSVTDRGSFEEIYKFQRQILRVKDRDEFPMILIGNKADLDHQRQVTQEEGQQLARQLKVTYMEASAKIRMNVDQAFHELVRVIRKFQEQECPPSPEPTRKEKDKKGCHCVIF
UniProt Q9NPQ8, sequence (Q9NPQ8 whole entry, looked up): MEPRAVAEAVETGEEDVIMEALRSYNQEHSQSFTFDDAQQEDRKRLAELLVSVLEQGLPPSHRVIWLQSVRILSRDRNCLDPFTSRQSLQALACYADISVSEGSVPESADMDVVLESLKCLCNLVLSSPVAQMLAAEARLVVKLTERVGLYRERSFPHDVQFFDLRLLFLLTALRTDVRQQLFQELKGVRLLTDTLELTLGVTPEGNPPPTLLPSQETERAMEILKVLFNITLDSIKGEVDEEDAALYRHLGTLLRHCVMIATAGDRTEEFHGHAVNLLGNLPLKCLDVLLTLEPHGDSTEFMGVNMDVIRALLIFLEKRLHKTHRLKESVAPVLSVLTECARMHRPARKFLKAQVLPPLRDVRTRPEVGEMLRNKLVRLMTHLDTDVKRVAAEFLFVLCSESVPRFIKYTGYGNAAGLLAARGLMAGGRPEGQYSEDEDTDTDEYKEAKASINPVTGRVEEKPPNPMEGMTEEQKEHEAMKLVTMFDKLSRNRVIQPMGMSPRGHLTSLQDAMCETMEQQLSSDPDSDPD
UniProt Q13464, sequence (Q13464 whole entry, looked up): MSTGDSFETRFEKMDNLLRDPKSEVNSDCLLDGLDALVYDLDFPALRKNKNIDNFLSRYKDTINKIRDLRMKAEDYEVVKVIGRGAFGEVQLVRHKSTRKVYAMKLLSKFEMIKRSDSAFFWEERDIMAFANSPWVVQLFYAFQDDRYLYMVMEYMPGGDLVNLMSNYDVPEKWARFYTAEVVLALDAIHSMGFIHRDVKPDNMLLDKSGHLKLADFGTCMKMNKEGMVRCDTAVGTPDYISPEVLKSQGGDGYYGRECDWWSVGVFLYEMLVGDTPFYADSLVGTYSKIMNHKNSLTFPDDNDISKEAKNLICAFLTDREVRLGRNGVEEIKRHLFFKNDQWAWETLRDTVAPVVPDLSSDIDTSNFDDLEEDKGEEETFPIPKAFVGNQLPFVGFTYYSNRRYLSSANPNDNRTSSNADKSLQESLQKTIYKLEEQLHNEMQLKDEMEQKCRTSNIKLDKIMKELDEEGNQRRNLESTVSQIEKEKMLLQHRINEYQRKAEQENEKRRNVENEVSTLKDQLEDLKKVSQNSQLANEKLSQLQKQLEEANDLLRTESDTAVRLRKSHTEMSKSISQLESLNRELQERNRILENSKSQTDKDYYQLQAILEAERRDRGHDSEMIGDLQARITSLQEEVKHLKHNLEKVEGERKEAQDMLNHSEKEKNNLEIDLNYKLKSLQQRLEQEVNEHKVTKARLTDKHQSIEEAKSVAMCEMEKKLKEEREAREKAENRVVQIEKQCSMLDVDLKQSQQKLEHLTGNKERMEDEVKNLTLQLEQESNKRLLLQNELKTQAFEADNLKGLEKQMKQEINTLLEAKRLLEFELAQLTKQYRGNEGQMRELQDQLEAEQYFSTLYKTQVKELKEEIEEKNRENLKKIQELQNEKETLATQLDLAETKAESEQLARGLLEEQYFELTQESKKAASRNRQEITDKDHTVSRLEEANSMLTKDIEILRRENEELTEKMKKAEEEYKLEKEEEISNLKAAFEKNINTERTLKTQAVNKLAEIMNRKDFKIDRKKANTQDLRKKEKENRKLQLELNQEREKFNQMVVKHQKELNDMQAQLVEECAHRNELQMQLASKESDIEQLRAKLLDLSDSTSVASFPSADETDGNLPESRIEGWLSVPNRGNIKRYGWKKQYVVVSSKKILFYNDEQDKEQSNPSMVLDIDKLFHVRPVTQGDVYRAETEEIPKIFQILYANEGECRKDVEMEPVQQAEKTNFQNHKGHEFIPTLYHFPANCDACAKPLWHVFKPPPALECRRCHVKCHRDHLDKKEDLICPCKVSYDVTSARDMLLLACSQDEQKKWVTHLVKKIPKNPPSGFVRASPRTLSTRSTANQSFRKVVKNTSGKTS

Target | log2 fold change [1] | log2 fold change [2] | log2 fold change [3] | log2 fold change [4] | log2 fold change [5] | log2 fold change [6] | log2 fold change [7] | log2 fold change [8] | log2 fold change [9] | log2 fold change [10]
RPS21 (UniProt P63220) | -0.033 | 0.086 | -0.021 | 0.031 | -0.069 | 0.04 | 0.002 | -0.022 | -0.027 | -0.01
RNF187 (UniProt Q5TA31) | 0.028 | 0.003 | -0.006 | -0.032 | -0.104 | 0.047 | -0.012 | -0.053 | -0.07 | -0.037
SLC12A9 (UniProt Q9BXP2) | -0.022 | -0.093 | 0.091 | 0.044 | -0.106 | 0.049 | -0.151 | 0.023 | 0.075 | -0.121
RUFY1 (UniProt Q96T51) | -0.015 | 0.005 | 0.056 | -0.049 | 0.047 | 0.02 | -0.004 | -0.053 | -0.035 | -0.009
RIC8A isoform 3 (UniProt Q9NPQ8) | -0.007 | -0.046 | -0.058 | -0.032 | 0.159 | -0.095 | 0.043 | 0.009 | 0.001 | -0.002
RRAS2 isoform 4 (UniProt P62070) | 0.004 | 0.059 | -0.025 | 0.016 | -0.099 | 0.075 | 0.061 | 0.093 | 0.017 | 0.05
SIRT2 (UniProt Q8IXJ6) | 0.083 | -0.02 | -0.029 | 0.016 | 0.036 | -0.012 | 0.069 | 0.017 | 0.065 | 0.168
SEPTIN5 (UniProt Q99719) | 0.034 | -0.003 | 0.013 | -0.067 | -0.044 | 0 | 0.006 | 0.02 | -0.035 | 0.08
RBM33 (UniProt Q96EV2) | 0.134 | 0.013 | 0.03 | 0.042 | -0.031 | -0.078 | 0.035 | -0.028 | 0.008 | -0.044
RPL38 (UniProt P63173) | -0.109 | 0 | -0.007 | 0.055 | -0.064 | 0.061 | -0.074 | -0.171 | 0.05 | -0.053
ROCK1 (UniProt Q13464) | 0.037 | -0.028 | 0.003 | -0.005 | 0.067 | 0.246 (active) | -0.012 | -0.005 | 0.012 | -0.012
SH3GL1 (UniProt Q99961) | 0.046 | -0.047 | 0.062 | 0 | 0.012 | 0 | -0.029 | -0.048 | -0.008 | -0.005
RPL31 (UniProt P62899) | -0.084 | 0.277 | -0.013 | 0.151 | -0.118 | -0.013 | -0.075 | -0.25 | 0.103 | -0.092
